The list is not random: actives were taken first. Their share in the collection is about 21%.
MRP1 act – MRP-1 activation; hit rate 0.61% among 140,000; viability increase, % at 10 µM; H69AR cells + doxorubicin, viability rescue, CellTiter-Glo;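 active = viability gain under doxorubicin at or above a set limit, the compound median plus 3 SD, cut at about 4.7% in these data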;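 note: MRP-1 overexpressing cells given doxorubicin 25 µM after compound pretreatment; 18-22 h compound pretreatment then 72 h with doxorubicin before readout; 0% = doxorubicin-only wells and 100% = vehicle-treated cells without doxorubicin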
MRP reversal – reverses drug resistance mediated by MRP; H69AR cells + 2 uM doxorubicin, CellTiter-Glo, 72 h; differential viability (reversal), % at 10 µM; hit rate 0.04% among 85,000; AID 602;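 active = viability drop by adding the cancer drug above about 55%, with treated viability meeting a 40% cutoff, limit read from the data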;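 note: viability without doxorubicin minus viability with 2 µM doxorubicin for each compound; larger differential means the compound sensitizes cells more to doxorubicin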
CYP2C19 activ – increases human CYP2C19 enzyme activity. AID 1025. recombinant CYP2C19, luciferin-H EGE luminescence; active compounds read high; 0 = fully inhibited enzyme, 1 = untreated enzyme. activation factor at 5 µM. 96,000 tested, under 10 active. P33261;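 active = activation factor of at least 2 at 5 µM in the primary screen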;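 note: 0 = wells with 2.5 mM tranylcypromine and 1 = vehicle-only wells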
CYP2C9 act – CYP2C9 (human) activation | P11712 | hit rate 1.4% among 96,000 | recombinant CYP2C9, luciferin-H conversion, luminescence; active compounds read high; factor 1 = untreated enzyme, 0 = blocked | activation factor at 5 µM | AID 1024;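 active = activation factor of 2 or more for CYP2C9 at a 5 µM dose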;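 note: 0 = sulfaphenazole-blocked wells and 1 = vehicle-only wells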
Target sequence (P11712 whole entry, looked up): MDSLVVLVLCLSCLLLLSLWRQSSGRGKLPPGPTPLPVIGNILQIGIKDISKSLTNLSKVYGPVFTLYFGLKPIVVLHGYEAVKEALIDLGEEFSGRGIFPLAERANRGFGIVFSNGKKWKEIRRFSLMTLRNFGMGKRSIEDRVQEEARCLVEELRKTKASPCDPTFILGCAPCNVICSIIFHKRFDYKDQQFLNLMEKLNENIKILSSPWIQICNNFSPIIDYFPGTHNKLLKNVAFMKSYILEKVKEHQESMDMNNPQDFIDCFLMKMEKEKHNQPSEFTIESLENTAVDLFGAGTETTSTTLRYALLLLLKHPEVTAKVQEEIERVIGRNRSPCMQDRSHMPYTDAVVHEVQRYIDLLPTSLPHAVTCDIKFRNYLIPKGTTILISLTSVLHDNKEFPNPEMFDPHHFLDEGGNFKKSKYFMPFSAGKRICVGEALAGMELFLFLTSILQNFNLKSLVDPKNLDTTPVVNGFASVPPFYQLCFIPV
CYP2C19 inhib – inhibitors of human CYP2C19; P33261; CYP2C19 Supersomes, luciferin-H EGE luminescence, 30 min; inhibition, % at 5 µM; hit rate 21% among 96,000;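 active = CYP2C19 inhibition above a set limit at 5 µM in the primary screen, cut at about 50% in these data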;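 note: plate controls were negative control wells for no effect and 2.5 mM tranylcypromine positive control for full effect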
CYP2C9 inhib – human CYP2C9 inhibition | inhibition, % at 5 µM | AID 777 | hit rate 20% among 96,000 | CYP2C9 Supersomes, luciferin-H conversion, luminescence;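 active = blocking of liver enzyme CYP2C9 beyond about 50% at 5 µM, limit read from the data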
Numbers without * were called inactive; . = no result shown.

SMILES | MRP1 act | MRP reversal | CYP2C19 activ | CYP2C9 act | CYP2C19 inhib | CYP2C9 inhib
CCC(=O)Nc1ccc2c(c1)C(=O)N(C1CCCCC1)C2=O | 0.6 | 6.5 | 1 | 0.5 | -2.1 | 53.4*
O=C(CSc1nnc2ccccn12)c1ccc2c(c1)OCCO2 | -0.6 | 1.0 | 0.2 | 0.9 | 82.1* | 6.4
CC(=O)Nc1ccc(S(=O)(=O)Nc2cccc(C(=O)NC(C)(C)C)c2)cc1 | 0.1 | . | 0.9 | 0.7 | 8.4 | 34.6
N/C(=N\OC(=O)c1ccccc1Cl)c1cccnc1 | -4.9 | 0.2 | . | . | . | .
O=C1CC(c2ccc3c(c2)OCO3)C2=C(CCCC2=O)N1 (stereo not drawn) | -2.4 | 15.2 | 0.9 | 0.5 | 14.1 | 51.9*
CNC(=O)CN1C(=O)c2cccc3cccc1c23 | -1.9 | 5.1 | 1 | 1.2 | -3.9 | -19.8
CC(C)CCNC(=O)NC(=O)COc1ccccc1C#N | 0.6 | 25.5 | 0.3 | 0.5 | 74.6* | 48.5
O=C(NC(=S)N(CCCCO)C1CCCCC1)c1sc2ccccc2c1Cl | -1.9 | . | 0.6 | 0.5 | 36.3 | 54.0*
CC1CCc2nc(NC(=O)CSc3nc4ccccc4o3)sc2C1 (stereo not drawn) | -2.3 | -32.5 | 0.8 | 0.6 | 22.5 | 42.6
O=C(CN1C(=O)c2cccc3cccc1c23)NCc1ccccn1 | -0.6 | -8.4 | 0.9 | 2.8* | 7.5 | -175.5
C1=CC2CC1CC2CN1CCN(Cc2ccccc2)CC1 (stereo not drawn) | -4.3 | . | 0.5 | 1.1 | 52.6* | -7.9
Nc1c(C(=O)NCc2ccccc2)c2nc3ccccc3nc2n1CCCN1CCOCC1 | -4.7 | . | . | . | . | .
CCOC(=O)Cc1csc(SCC(=O)Nc2cccc(C#N)c2)n1 | 0.8 | -7.0 | 0.3 | 0.2 | 66.1* | 79.9*
O=C1OC(c2ccc3c(c2)OCO3)N(C(=O)c2ccc(Cl)c(Cl)c2)c2ccccc21 (stereo not drawn) | -2.6 | . | 0.2 | 0.1 | 84.5* | 85.8*
N#Cc1nc(-c2cccc(Cl)c2)oc1NCc1cccnc1 | 0.7 | -24.3 | 0 | 0.1 | 95.1* | 94.0*
Cn1ncc(C#N)c1/N=C/N(Cc1ccccc1)Cc1ccccc1 | -0.5 | 14.7 | 0 | 0 | 95.2* | 99.0*
COc1cc(NC(=O)C/C(C)=N/NC(=O)c2cccc(O)c2)c(OC)cc1Cl | -3.7 | . | . | . | . | .
COc1ccc(Cl)cc1NC(=O)N1CCN(C2CCCCC2)CC1 | -0.6 | 10.0 | 0.2 | 1.9 | 83.0* | -93.3
C=C(C)C1CC=C(C)/C(=N/NC(=O)c2ccc(NC(=O)c3cccc(C)c3)cc2)C1 (stereo not drawn) | -1.0 | . | 0.4 | 0.4 | 59.4* | 62.5*
CC(C)c1cc(C(=O)N/N=C/c2cccnc2)n[nH]1 | 1.2 | . | . | . | . | .
Cn1c(N)c(C(=O)CCl)c(=O)n(C)c1=O | -1.2 | -14.5 | 1.1 | 1.1 | -9.3 | -6.4
O=CNNC(=O)c1cccc([N+](=O)[O-])c1 | 0.6 | . | . | . | . | .
Cc1c(NC(=O)NCCN2C(=O)C3C4C=CC(C4)C3C2=O)c(=O)n(-c2ccccc2)n1C (stereo not drawn) | -1.5 | 1.2 | 1.1 | 1 | -9.8 | -0.7
O=C(COc1ccccc1)N1CCN(c2ccc([N+](=O)[O-])c(N3CCCCC3)c2)CC1 | -3.6 | . | 0.4 | 0.2 | 64.2* | 78.7*
COc1ccc(NC(=O)c2ccc(Br)o2)c([N+](=O)[O-])c1 | -1.6 | . | 0.9 | 1.1 | 5.2 | -6.0
COc1ccccc1Oc1nnnn1-c1ccc(C(N)=O)cc1 | -3.7 | 7.8 | 0.7 | 0.9 | 25.8 | 12.0
COc1cccc(-n2c(COc3ccc(C)cc3)nnc2SCC(N)=O)c1 | -0.6 | 11.1 | 0.3 | 0.8 | 66.7* | 22.8
O=C(NC12CC3CC(CC(C3)C1)C2)c1cncc(O)c1 | -0.8 | -5.5 | 0.9 | 0.9 | 14.4 | 12.8
CNc1nc(C)cc(C)c1S(=O)(=O)c1ccc(C)cc1 | -0.9 | . | 0.2 | 3.6* | 82.1* | -260.6

Screens from PubChem BioAssay.
